Compounds with a hit are over-represented: about 2.8% of the library has one in this group of screens.
SENP6 inh = blocks the human protease SENP6. Recombinant SENP6 catalytic domain, aminoluciferin luminescence. inhibition, % at 10 µM. 330,000 compounds, 1.8% hits. Q9GZR1. AID 2599;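 active = inhibition above about 50% at the single tested dose, limit read from the data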;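 also: plate controls were DMSO wells with enzyme for no effect and DMSO wells lacking enzyme for full effect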
HSP90 refold inh = HSP90 refolding inhibition in rabbit reticulocyte lysate; luciferase refolding luminescence, 3 h; inhibition, % at 5.6 µM; 290,000 compounds, 0.91% hits;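 active = inhibition above the screen-wide mean plus 3 SD, computed separately per campaign, cut at about 16% in these data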;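 also: 0% = DMSO wells and 100% = 60 µM geldanamycin wells; inhibitors lower the luminescence because luciferase stays unfolded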
SENP7 block = SENP7 protease inhibition | recombinant SENP7, Z-RLRGG-aminoluciferin luminescence, 40 min | AID 434973 | Q9BQF6 | inhibition, % at 5 µM | 330,000 compounds, 1.5% hits;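 active = inhibition above about 50% at the single test dose, limit read from the data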;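 also: plate controls were DMSO with enzyme for no effect and no enzyme buffer wells for full effect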
SENP8 block-1 = SENP8 (human) protease inhibition. AID 602440. inhibition, % at 20 µM. Q96LD8. recombinant SENP8, Nedd8 substrate fluorescence. 360,000 compounds, 0.64% hits; in the data active = inhibition mostly above about 40%, no sharp cut-off; inactive = mostly below about 27%
Target sequence (Q96LD8 whole entry, looked up): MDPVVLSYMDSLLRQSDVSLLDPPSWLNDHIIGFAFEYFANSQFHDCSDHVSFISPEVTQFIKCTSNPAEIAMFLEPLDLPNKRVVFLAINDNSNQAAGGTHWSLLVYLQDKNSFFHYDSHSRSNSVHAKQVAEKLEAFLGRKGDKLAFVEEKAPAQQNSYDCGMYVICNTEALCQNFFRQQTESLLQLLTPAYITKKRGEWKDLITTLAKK
SENP8 block-2 = SENP8 protease inhibition | inhibition, % at 10 µM | Q96LD8 | 330,000 compounds, 1.2% hits | purified SENP8, Z-RLRGG-aminoluciferin cleavage, luminescence | AID 2540; in the data active = inhibition above about 50%
SENP8 conf = human SENP8 inhibition, confirmed; shares compounds with SENP7 block; Recombinant SENP8, Z-RLRGG-aminoluciferin luminescence, 60 min; 6,200 compounds, 40% hits; inhibition, % at 12.5 µM;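 active = mean inhibition across replicates above about 50%, limit read from the data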
SENP6 confirm = confirmation of human SENP6 protease inhibitors | shares compounds with SENP7 block | AID 488915 | 6,200 compounds, 58% hits | inhibition, % at 12.5 µM | recombinant SENP6, Z-RLRGG-aminoluciferin luminescence
SENP7 confirm = confirmation of human SENP7 protease inhibitors; shares compounds with SENP7 block; recombinant SENP7, Z-RLRGG-aminoluciferin luminescence, 40 min; inhibition, % at 12.5 µM; 6,200 compounds, 69% hits; AID 488917
Casp3 SENP sel = selectivity test for SENP inhibitors: human caspase-3 inhibition | AID 488918 | inhibition, % at 12.5 µM | 6,200 compounds, 60% hits | purified caspase-3, Z-DEVD-aminoluciferin luminescence, 60 min | shares compounds with SENP7 block;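 active = mean inhibition above about 50%, limit read from the data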;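 also: plate controls were enzyme with DMSO for no effect and wells without caspase-3 for full effect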
Target sequence (P42574 28-227 limits assumed): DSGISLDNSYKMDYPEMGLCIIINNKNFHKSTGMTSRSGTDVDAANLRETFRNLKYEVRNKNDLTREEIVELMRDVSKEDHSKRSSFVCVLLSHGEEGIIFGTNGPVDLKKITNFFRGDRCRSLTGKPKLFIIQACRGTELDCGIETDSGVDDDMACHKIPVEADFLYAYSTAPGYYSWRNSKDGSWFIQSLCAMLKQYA
Luc interf = counter-screen for SENP inhibitors: luminescence interference; shares compounds with SENP7 block; Pre-incubated SENP8/Z-RLRGG-aminoluciferin, luciferase luminescence interference; inhibition, % at 12.5 µM; 6,200 compounds, 39% hits; AID 488919;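 active = mean inhibition above about 50% when retested at one dose, limit read from the data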;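 also: plate controls were DMSO wells with completed reaction for no effect and substrate without enzyme for full effect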
An asterisk follows results filed as active; / = no result given.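 The calls were made as follows, unless noted: active = mean inhibition above about 50% in the one-dose retest (limit read from the data); inactive = the rest.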

SMILES	SENP6 inh	HSP90 refold inh	SENP7 block	SENP8 block-1	SENP8 block-2	SENP8 conf	SENP6 confirm	SENP7 confirm	Casp3 SENP sel	Luc interf
CCOC(=O)CNC(=O)Cn1cnc2c(nnn2-c2ccc(F)cc2)c1=O	-22	0	1	14	2	/	/	/	/	/
O=C1NC(=O)/C(=C\c2ccc(Br)o2)S1	55*	2	2	-32	36	56*	51*	62*	52*	46
Clc1ccccc1-c1nc(-c2ccncc2)no1	81*	1	80*	12	75*	82*	84*	97*	84*	71*
Cc1cccc(Nc2nc3c(s2)CCCC3)c1	/	-8	/	6	/	/	/	/	/	/
COc1ccc(CN(C(=O)c2ccccc2Br)C2CCS(=O)(=O)C2)cc1 (stereo not drawn)	-2	1	-6	9	11	/	/	/	/	/
O=C(Nc1ccc(NC(=O)c2ccco2)nc1)c1ccccn1	54*	11	51*	6	24	-6	36	74*	80*	32
Brc1ccc(NCc2nnc3n2CCCCC3)cc1	-10	1	99*	8	-2	9	10	7	2	5
Cc1cc(C)c(S(=O)(=O)c2ccc(Cl)cc2)c(=O)[nH]1	7	2	-1	-57	12	/	/	/	/	/
COc1ccc2nc(NC(=O)c3cccnc3SC)sc2c1	93*	-4	85*	-287	71*	78*	77*	93*	72*	46
Cc1nn(-c2cccc(Cl)c2)nc1C(=O)O	6	1	4	16	2	/	/	/	/	/
CCOC(=O)CCNC(C(=O)OCC)c1ccccc1 (stereo not drawn)	5	4	11	11	-10	/	/	/	/	/
CC(=O)Nc1ccc(NC(=S)Nc2ccc(Br)cc2)cc1	6	-1	-1	14	5	/	/	/	/	/
O=C(COC(=O)CNC(=O)c1ccccc1F)Nc1ccc(Cl)cn1	-4	/	5	6	-2	/	/	/	/	/
C/C(=C\C(=S)Nc1ccccc1)Nc1ccccc1	-9	1	2	-21	-7	/	/	/	/	/
O/N=C/c1ccc(OCc2ccccc2)c(Br)c1	/	0	/	2	/	/	/	/	/	/
CC(=O)Nc1ccc(N/C=C/C(=O)c2ccccc2)cc1	70*	0	55*	-72	50*	45	66*	90*	78*	31
O=C(O)c1cc([N+](=O)[O-])ccc1NCc1ccccc1	14	-1	3	27	5	/	/	/	/	/
Cc1ccsc1C(=O)Nc1nccs1	64*	-2	63*	2	51*	58*	57*	86*	86*	52*
CN=c1scc(C)n1/N=C/c1ccc2c(c1)OCO2	98*	11	97*	-24	88*	95*	96*	102*	95*	48
Cc1ccc(C(=O)Nc2nc3ccccc3s2)s1	91*	16	85*	-113	73*	57*	83*	97*	76*	49
COc1ccccc1N=NC1C(=O)N(C(N)=S)N=C1C (stereo not drawn)	-12	7	5	31	2	/	/	/	/	/
O=S(=O)(c1ccccc1C(F)(F)F)N1CCOCC1	-2	4	-7	21	-8	/	/	/	/	/
CC(=O)Nc1cccc(NC(=O)c2cc3ccccc3o2)c1	84*	-3	84*	4	62*	79*	78*	95*	88*	83*
Cc1ccccc1-c1cc(-c2ccccc2O)n[nH]1	84*	-3	83*	16	71*	86*	85*	94*	42	62*
COc1ccc(OCc2nc3ccccc3[nH]2)cc1	72*	7	29	13	72*	39	76*	94*	90*	80*
